For 28 molecules, growth results are on record in PubChem BioAssay (NCI).

Common to all, as to experiment: NCI-60 one-dose screen, 48 h (100 = growth as untreated, 0 = no growth, -100 = all killed)
Details in all cases: 10 µM unless noted

The test system of test [1] is T-47D breast.
Test [2] deals with BT-549 breast.
Test [3] relates to MDA-MB-435 melanoma.
In test [4] the test system is SW-620 colon.
In test [5] the test system is MCF7 breast.
The test system of test [6] is HCT-116 colon.
The test system of test [7] is HCC-2998 colon.
Test [8] deals with KM12 colon.

Structures are written as SMILES. Compounds without any hit were thinned out: in the full panel of roughly 83,000, 20% have a hit.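 The test compound was applied at a single concentration to cells in 96-well plates for 48 hours, and percent growth was recorded.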 Values without a mark were called inactive. Calls of active or inactive are those of the source. The calls were made as follows: active = growth percent below 10; inactive = the rest.

Turning to `CC[C@H](C)C(=O)O[C@H]1CCC=C2C=C[C@H](C)[C@H](CC[C@@H]3CC=CC(=O)O3)[C@H]21`, the growth in test [1] is 83.5%; in test [2] it was 87.5%; in test [3], 86%; in test [4] it was 85.9%; in test [5], 72.3%; in test [6], 48.5%. For the same molecule, the figures for the growth in test [7] and in test [8] were 101% and 72.5%, respectively.

As for `CCOC(=O)c1cn2ncnc(Oc3ccc(NC(=O)NCCN4CCOCC4)c(Cl)c3)c2c1C`, the growth is 80.6% in test [1]; 96.5% in test [2]; 97.3% in test [3]; 94.1% in test [4]; 88.5% in test [5]; 94.7% in test [6]. Also, the figures for the growth in test [7] and in test [8] were 110% and 103%, respectively.

On to `CCS(=O)(=O)c1ncnc2nc[nH]c12`, for which the growth is 89.8% in test [1]; 90.9% in test [2]; 104% in test [3]; 99.8% in test [4]; 89.2% in test [5]; 87.3% in test [6]. For the same molecule, the growth in test [7] was 107%; in test [8], 108%.

`Nc1ccc(Sc2ccc([N+](=O)[O-])c3nonc23)cc1`: the growth in test [1] was 54.5%; in test [2], 88.8%; in test [3], 99.2%; in test [4] it was 46%; in test [5], 73.2%; in test [6] it was 66.3%. For the same molecule, the growth in test [7] is 108%; in test [8] it was 96.2%.

For `Cc1ccc(-c2nc(SCC(=O)Nc3nc(-c4ccc(Cl)cc4)cs3)[nH]c(=O)c2C#N)cc1`, the growth in test [1] is 87.2%; in test [2] it was 83.6%; in test [3] it was 107%; in test [4], 107%; in test [5], 97.7%; in test [6], 91.6%. The growth in test [7] was 109%; in test [8] it was 96.1%.

Consider `CN(C)CCN1CCN(c2ncccc2C2Nc3ccccc3-n3cccc32)CC1` (centres undefined), for which the growth in test [1] was 90.1%; in test [2], 92.3%; in test [3] it was 101%; in test [4], 97.8%; in test [5], 101%; in test [6], 105%. Moreover, the results for the growth in test [7] and in test [8] were 114% and 105%, respectively.

For `O=C(CCCCCCSc1nc(-c2ccccc2)cc(-c2ccccc2)n1)NO`, the growth was -11.1% (active) in test [1]; 30.9% in test [2]; 17.3% in test [3]; 8.47% (active) in test [4]; 16.1% in test [5]; 11.6% in test [6]. The growth was 63.4% in test [7] and 50.7% in test [8].

Consider `Cc1ccc2nc(NC(=O)CSc3nc(Cl)c(C#N)c(-c4ccccc4)n3)sc2c1`, for which the growth in test [1] is 89.1%; in test [2], 103%; in test [3] it was 98.8%; in test [4], 103%; in test [5] it was 91.7%; in test [6] it was 102%. For the same molecule, the growth was 108% in test [7] and 110% in test [8].

As for `c1ccc(OCc2nnc(-c3ccc(Oc4ccccc4)cc3)o2)cc1`, the growth in test [1] was 74.3%; in test [2], 101%; in test [3], 101%; in test [4], 103%; in test [5] it was 99.3%; in test [6], 100%. The growth in test [7] is 114%; in test [8], 93.7%.

As to `COc1c(N2CC3CCCN(C(C)=O)C3C2)c(F)cc2c(=O)c(C(=O)N[C@H]3C(O)[C@@H](O)C(CO)O[C@H]3O)cn(C3CC3)c12` (some centres undefined), the growth in test [1] was 99.9%; in test [2] it was 115%; in test [3] it was 105%; in test [4] it was 105%; in test [5], 101%; in test [6], 108%. The growth was 115% in test [7] and 102% in test [8].

`COc1ccc(/C=C/c2c(C(=O)/C=C/c3ccc(C(F)(F)F)cc3)c(C)nc3ccccc23)cc1`: the growth in test [1] is -13.3% (active); in test [2], -14.2% (active); in test [3] it was -56.5% (active); in test [4] it was -42.3% (active); in test [5] it was 1.41% (active); in test [6], -67.8% (active). The growth in test [7] is -77% (active); in test [8], -67.6% (active).

With `NS(=O)(=O)c1ccc(-n2nc(C(=O)N/N=C\c3ccc(F)cc3)cc2-c2ccc(Br)cc2)cc1`, the growth was 69.7% in test [1]; 86.1% in test [2]; -1.32% (active) in test [3]; 62.8% in test [4]; 55.1% in test [5]; 82.8% in test [6]. Further, the growth in test [7] is 86.9%; in test [8] it was 61.8%.

As for `COc1ccc(CN2c3ccccc3CCc3ccccc32)cc1F`, the growth in test [1] is 47.1%; in test [2], 54%; in test [3], -49.4% (active); in test [4], 20.5%; in test [5], 20.4%; in test [6], 2.32% (active). In addition, the growth in test [7] was 30.7%; in test [8] it was 16.5%.

Consider `COc1ccc(C(=O)/C=C/c2sc(Cl)nc2Cl)cc1`, for which the growth in test [1] is 59%; in test [2], -4.31% (active); in test [3], 15.7%; in test [4], 18.6%; in test [5], -7.05% (active); in test [6], 17.7%. In addition, the growth is -36% (active) in test [7] and 39% in test [8].

As for `Cc1cc2nc3ccc(N=Nc4ccc(N(C)C)cc4)cc3n(-c3ccccc3)c-2cc1=N`, the growth in test [1] is -57.2% (active); in test [2], -82.2% (active); in test [3] it was -97.5% (active); in test [4], -88.9% (active); in test [5] it was -65.1% (active); in test [6], -60.2% (active). In addition, the growth in test [7] was -81.8% (active); in test [8] it was -91.2% (active).

As for `CCc1ccc(Oc2c(-c3ccc(OCc4ccc(Cl)cc4)cc3O)n[nH]c2C(F)(F)F)cc1`, the growth in test [1] is -2.85% (active); in test [2], 34.7%; in test [3], 7.72% (active); in test [4], 17.4%; in test [5], 4.9% (active); in test [6], -5.05% (active). The growth was 62.2% in test [7] and 19.5% in test [8].

`COc1ccc(/C=C(\C#N)n2nnc3c(F)cccc32)cc1`: the growth is 16.1% in test [1]; 45.4% in test [2]; -78.4% (active) in test [3]; 15.6% in test [4]; 18.8% in test [5]; 8.75% (active) in test [6]. The growth in test [7] is 1.33% (active); in test [8], 7.96% (active).

For `Oc1c(I)cc(I)cc1CNCCCN(Cc1ccccn1)Cc1ccccn1`, the growth in test [1] is -57% (active); in test [2], -73.2% (active); in test [3], -90.7% (active); in test [4], -61.9% (active); in test [5] it was -56.3% (active); in test [6], -87% (active). Further, the growth was -82.5% (active) in test [7] and -85.1% (active) in test [8].

With `O=C(CSc1nccc(Nc2ccc(S(=O)(=O)Nc3nccs3)cc2)n1)c1ccc(C(F)(F)F)cc1`, the growth in test [1] is 82.1%; in test [2], 88.2%; in test [3] it was 99%; in test [4], 102%; in test [5], 94.2%; in test [6], 86.7%. The growth in test [7] is 112%; in test [8] it was 106%.

As for `NC1=C(c2nn[nH]n2)C(c2ccccc2Cl)c2ccc3ccccc3c2O1` (centres undefined), the growth was 69.3% in test [1]; 93.1% in test [2]; -10.3% (active) in test [3]; 48.8% in test [4]; 41.3% in test [5]; 63.1% in test [6]. Moreover, the values for the growth in test [7] and in test [8] were 98.6% and 60.4%, respectively.

Take `O=C(Nc1ccc(I)cc1F)c1cc(I)ccc1O`: the growth is -0.561% (active) in test [1]; -9.42% (active) in test [2]; 2.77% (active) in test [3]; 10.8% in test [4]; 3.31% (active) in test [5]; 5.17% (active) in test [6]. Also, the growth is 17.6% in test [7] and 2.37% (active) in test [8].

Consider `Cc1ccc(C(=O)NN2C(=O)CSC2c2ccc(Cl)cc2)cn1` (centres undefined), for which the growth in test [1] was 84%; in test [2] it was 192%; in test [3], 91.1%; in test [4] it was 97%; in test [5] it was 105%; in test [6] it was 96%. The growth in test [7] is 96.5%; in test [8], 97.9%.

Take `Oc1ccc(CCl)c2cccnc12`: the growth in test [1] is 30.3%; in test [2] it was 66.7%; in test [3], 84.8%; in test [4], 41.5%; in test [5], 5.57% (active); in test [6], 15.4%. Moreover, the growth in test [7] was 91.3%; in test [8], 82%.

For the molecule `Cn1cc(-c2cc3ncnc(Nc4ccc(CC(=O)Nc5cc(C(C)(C)C)nn5C)cc4)c3s2)cn1`, the growth in test [1] was 12.1%; in test [2], 45.7%; in test [3], 58.4%; in test [4] it was 63%; in test [5] it was 54.8%; in test [6], 39.2%. Further, the growth in test [7] is 80.8%; in test [8] it was 16.7%.

Turning to `Nc1nc(Cl)cc(=O)n1Cc1ccccc1`, the growth in test [1] is 83.4%; in test [2] it was 102%; in test [3], 92.6%; in test [4], 105%; in test [5], 98.1%; in test [6] it was 95.2%. In addition, the growth in test [7] is 89.4%; in test [8], 101%.

As for `COc1cccc(Oc2ccccc2NC(=O)CNC(=O)c2cccc3ccccc23)c1`, the growth in test [1] was 62.3% [5 µM]; in test [2] it was 50.7% [5 µM]; in test [3], -20.5% [5 µM] (active); in test [4] it was 22.4% [5 µM]; in test [5] it was 20.5% [5 µM]; in test [6], 3.51% [5 µM] (active). Moreover, the growth is 25.5% [5 µM] in test [7] and 13.5% [5 µM] in test [8].

Take `Cc1ccc(S(=O)(=O)N/N=C/C2(c3ccccc3)CC2)cc1`: the growth in test [1] was 101%; in test [2], 102%; in test [3], 104%; in test [4], 97.1%; in test [5], 88.6%; in test [6] it was 98.7%. The results for the growth in test [7] and in test [8] were 111% and 107%, respectively.

Consider `C#C[C@]1(O)CC[C@H]2[C@@H]3CC=C4c5sc(Nc6ccccc6)nc5CC[C@]4(C)[C@H]3CC[C@@]21C`, for which the growth in test [1] was 28.6%; in test [2], 19.9%; in test [3], 34.4%; in test [4], 3.04% (active); in test [5] it was 8.14% (active); in test [6], -33.3% (active). The growth is 45.3% in test [7] and 13.1% in test [8].
